Experimental data from PubChem BioAssay (NCI).
This is part of a sample that, as a whole, favours compounds with a hit. Of some 83,000 tested, about 20% had one in any assay.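 Cells were grown in 96-well plates and exposed to the test compound at a single concentration for 48 hours; results are reported as percent growth, with values below 10 considered active.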 The source made the active and inactive calls.

Columns and labels:
Experiment in all cases: NCI-60 one-dose screen, 48 h (100 = growth as untreated, 0 = no growth, -100 = all killed)
Conditions in all cases: 10 µM
[1] = system: SR leukemia
[2] = system: RPMI-8226 leukemia
[3] = system: OVCAR-8 ovarian
[4] = system: OVCAR-5 ovarian
[5] = system: OVCAR-4 ovarian
[6] = system: SK-OV-3 ovarian
[7] = system: IGROV1 ovarian
[8] = system: OVCAR-3 ovarian
[9] = system: HS 578T breast
[10] = system: NCI/ADR-RES ovarian
[11] = system: T-47D breast
[12] = system: BT-549 breast
[13] = system: MDA-MB-435 melanoma
[14] = system: SW-620 colon
[15] = system: MCF7 breast
[16] = system: HCT-116 colon
[17] = system: KM12 colon
[18] = system: HCC-2998 colon

Measured: growth

COc1cc(/C=C2\CCCC3=C2N=C2SC(C)=CN2C3c2cc(OC)c(OC)c(OC)c2)cc(OC)c1OC (configuration not stated)
active: [1] 0.0832% | [2] -17% | [3] -9.4% | [4] -15% | [7] 2.86% | [8] -2.36% | [10] 1.74% | [12] -14.5% | [13] 1.99% | [14] -0.154% | [16] -86.2% | [17] -80.4%
inactive: [5] 39.6% | [6] 19.3% | [9] 49.9% | [11] 33.1% | [15] 16%

COc1ccc(C(=O)N/N=C/c2cc(C(F)(F)F)ccc2Cl)cc1
inactive: [1] 102% | [2] 121% | [3] 102% | [4] 95.5% | [5] 91.7% | [6] 99.8% | [7] 106% | [8] 108% | [9] 92.6% | [10] 90.9% | [11] 90% | [12] 96.1% | [13] 91.1% | [14] 98.8% | [15] 60.3% | [16] 93.2% | [17] 101%

CC(C)[N+]1(C)C2CC[C@@H]1CC(OC(=O)C(CO)c1ccccc1)C2 (some centres not stated)
inactive: [1] 123% | [2] 101% | [3] 104% | [4] 108% | [5] 110% | [6] 116% | [7] 119% | [8] 125% | [9] 104% | [10] 101% | [11] 96.6% | [12] 106% | [13] 104% | [14] 101% | [15] 111% | [18] 103% | [17] 115%

COc1ccc(C2CC(c3cc(OC)c(OC)c(OC)c3)=NN2)cc1 (configuration not stated)
inactive: [3] 100% | [4] 97.9% | [5] 84.9% | [6] 81.5% | [7] 62.6% | [8] 35.1% | [9] 104% | [10] 68.3% | [11] 51.7% | [13] 19.9% | [14] 48% | [15] 10.2% | [16] 53.3% | [18] 79.3% | [17] 15.1%
active: [1] -35.1% | [2] -8.7%

CCOC(=O)c1cc(C(=O)c2cc(OC)c(OC)c(OC)c2)n2ncc3ccccc3c12
active: [13] 7.14%
inactive: [1] 23.1% | [2] 81.9% | [3] 78.5% | [4] 99.3% | [5] 83.8% | [6] 83.4% | [7] 75.9% | [8] 47% | [9] 85.5% | [10] 63.6% | [11] 77.1% | [12] 70.5% | [14] 35.8% | [15] 30.4% | [18] 93.2% | [17] 39.6%

COc1ccc2cc(-c3nc4ccccc4s3)c(Cl)nc2c1OC
inactive: [1] 87.6% | [2] 101% | [3] 103% | [4] 105% | [5] 94.6% | [6] 93.4% | [7] 103% | [8] 91.5% | [9] 89.9% | [10] 99.8% | [11] 91.2% | [12] 114% | [13] 110% | [14] 93.8% | [15] 92.9% | [16] 108% | [17] 101%

O=C1/C=C/[C@@H](O)[C@@H]2C[C@@H](O)C[C@H]2/C=C/CCC[C@H](CCc2ccc(C(F)(F)F)cc2)O1
inactive: [4] 13.6% | [6] 12.5% | [9] 27.8%
active: [1] 1.16% | [2] -8.16% | [3] 2.31% | [5] 9.39% | [7] 5.99% | [8] -10.4% | [10] 3.21% | [11] -32.2% | [12] 4.5% | [13] 7.3% | [14] -1.3% | [15] -17.5% | [18] -11.5% | [17] -6.74%

COc1cc(-c2nn(-c3cccc(NC(=O)CCN4CCN(Cc5ccccc5)CC4)c3)cc2-c2ccncc2)ccc1Cl
active: [1] -28.5% | [2] -23.2% | [8] 7.04% | [9] 2.23% | [10] -21.4% | [13] -38.3% | [14] 2.77% | [15] 0.805% | [16] 1.3% | [17] 9.7%
inactive: [3] 12.7% | [4] 22.9% | [5] 36.2% | [6] 22.3% | [7] 31.9% | [11] 29.7% | [12] 42.7%

Cc1n[nH]c(C)c1N=Nc1cccc2c1C(=O)c1ccccc1C2=O
inactive: [1] 91.4% | [2] 104% | [3] 91.3% | [4] 91.8% | [5] 89.5% | [6] 93.6% | [7] 84.1% | [8] 106% | [9] 96.7% | [10] 89.1% | [11] 79.3% | [12] 100% | [13] 107% | [14] 84.6% | [15] 81% | [18] 96.1% | [17] 99.5%

N#Cc1c(N)nc(-c2cc(F)cc(C(F)(F)F)c2)nc1-c1ccccc1F
inactive: [1] 23.6% | [2] 70.9% | [3] 35.8% | [4] 61.1% | [6] 46.6% | [7] 38.6% | [8] 37.5% | [9] 18.4% | [10] 49.3% | [11] 49% | [12] 58.9% | [13] 85.7% | [14] 63.4% | [15] 73.6% | [18] 75.6% | [17] 79.7%
active: [5] 5.1%

CC(=O)/C(=C/c1ccc(Br)cc1)C(=O)c1ccccc1
active: [1] -16.8% | [2] -26.3%
inactive: [3] 63.7% | [4] 86.6% | [5] 81.4% | [6] 120% | [7] 74% | [8] 81.9% | [9] 90.7% | [10] 85.8% | [11] 86.5% | [12] 96.9% | [13] 65.9% | [14] 58.2% | [15] 43.4% | [16] 12.2% | [17] 58.6%

S=C(SSC(=S)N(c1ccccc1)c1ccccc1)N(c1ccccc1)c1ccccc1
inactive: [1] 92.6% | [2] 97.1% | [3] 89.8% | [4] 111% | [5] 113% | [6] 100% | [7] 111% | [8] 102% | [9] 108% | [10] 105% | [11] 97.3% | [12] 109% | [13] 104% | [14] 108% | [15] 98.8% | [18] 101% | [17] 98.1%

COc1cc(-c2nn(-c3cccc(NC(=O)CCNc4ccc(N5CCOCC5)cc4)c3)cc2-c2ccncc2)ccc1Cl
active: [1] 5.07% | [3] 7.74% | [15] 7.35% | [16] 5.29%
inactive: [2] 15.5% | [4] 49% | [5] 26% | [6] 34.7% | [7] 27.3% | [8] 14.1% | [9] 29.7% | [10] 36% | [11] 15.2% | [12] 19.8% | [13] 14.3% | [14] 18.6% | [17] 20.4%

CN(C)CCCOc1ccccc1NC1=C(Cl)C(=O)C(Nc2ccccc2OCCCN(C)C)=C(Cl)C1=O
inactive: [9] 10.8% | [10] 78.5%
active: [1] -4.17% | [2] -40.3% | [3] -84.3% | [4] -60.1% | [5] -98.7% | [6] -24.3% | [7] -44.8% | [8] -90.5% | [11] -37% | [13] -76.2% | [14] -46.8% | [15] -52.7% | [16] -82.5% | [18] -87%

COc1cc2cc(Oc3ccc(NC(=O)c4ccc(Cl)c(C(F)(F)F)c4)cc3)c(C)nc2cc1OC
inactive: [1] 37.1% | [3] 27.7% | [4] 51.3% | [5] 42.4% | [6] 27.7% | [7] 20.6% | [9] 41.6% | [10] 14.1% | [11] 82.8% | [12] 20.8% | [13] 25.7% | [14] 34.2% | [15] 24.8% | [18] 41.3% | [17] 19.7%
active: [2] 9.15% | [8] 0%

CCn1c(SCc2ccc(C)cc2)nnc1-c1nn(-c2ccc(Cl)cc2Cl)c(-c2ccc(Cl)cc2)c1C
inactive: [3] 12.9% | [4] 26.8% | [5] 16.9% | [7] 30.8% | [8] 15.8% | [9] 38.4% | [10] 52.1% | [13] 19.7% | [14] 20.4% | [18] 23.4% | [17] 15.8%
active: [1] 6.14% | [2] -3.78% | [6] -7.12% | [11] -8.15% | [12] -7.34% | [15] 4.46%

CCN(CC)CCOc1cccc2c1C(=O)c1cccc(OCCN(CC)CC)c1C2=O
active: [15] 9.16% | [16] 7.44%
inactive: [1] 10.3% | [2] 11% | [3] 25.7% | [4] 55.5% | [5] 45.9% | [6] 33.8% | [7] 33.9% | [8] 47% | [9] 78.9% | [10] 86.5% | [11] 92.2% | [13] 32.5% | [14] 20.8% | [18] 54.7%
